# Screens deposited in PubChem by National Center for Advancing Translational Sciences (NCATS).
# Only some compounds are listed: those with a hit (about 11% of all), similar ones and a draw of the others.
# HCV inh: HCV inhibition | Huh7.5.1 HCVcc-Cre infection, luciferase reporter, 44 h | Potency, µM (highest dose often 41.8 µM), without a hit: at the highest dose activity change, negative = inhibition, most hits filed as inhibitors | actives 3.4% (n = 340,000) | AID 651820
#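 A cell-based infection assay in which seeded cells (1,000 per well) receive test compound after 4 h, are inoculated with HCVcc-Cre at approximately 0.5 moi, and are incubated 44 h before luminescence detection.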
# AmpC no deterg: AmpC beta-lactamase inhibition without detergent. P00811. AmpC nitrocefin hydrolysis, absorbance 480 nm, 0.0001% Triton. Potency, µM (highest dose often 57.1 µM), inactives show at the highest dose activity change, negative = inhibition, actives largely listed as inhibitors. actives 0.52% (n = 330,000). AID 485341;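 also: plate controls were no compound for no effect and no enzyme for full effect; nearly all actives have a fitted effect of over 20% in size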
# Target sequence (P00811 whole entry, looked up): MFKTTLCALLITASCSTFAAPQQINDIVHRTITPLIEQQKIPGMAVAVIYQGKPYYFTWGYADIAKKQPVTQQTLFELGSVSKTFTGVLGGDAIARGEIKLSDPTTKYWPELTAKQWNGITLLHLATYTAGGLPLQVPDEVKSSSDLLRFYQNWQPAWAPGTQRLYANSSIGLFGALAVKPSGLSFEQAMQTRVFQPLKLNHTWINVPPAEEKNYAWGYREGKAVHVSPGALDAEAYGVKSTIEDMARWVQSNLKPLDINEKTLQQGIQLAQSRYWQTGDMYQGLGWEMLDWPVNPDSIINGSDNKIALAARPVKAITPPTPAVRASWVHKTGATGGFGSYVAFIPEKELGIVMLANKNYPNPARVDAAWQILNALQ
#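 20 mM phosphate pH 7.0 + 0.01% (detergent screen) or 0.0001% Triton X-100; 5.3 nM AmpC reagent; cpd preinc 15 min RT; nitrocefin (800 uM stock) to start; A480 q20 s × 4 min; Activity was normalised to no-enzyme and no-compound control wells.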
# Pf growth 96h: P. falciparum growth inhibition at 96 hours. P. falciparum luciferase reporter growth, 96 h. Potency, µM (titrated, usually from 28.7 µM), for inactives: at the top dose activity change, negative = inhibition, usual class: inhibitors. actives 6.9% (n = 320,000). AID 504834
#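 P. falciparum expressing integrated firefly luciferase grown in erythrocytes (2% hematocrit, 0.05% parasitemia final) with compounds for 96 hours at 37 C, 5% CO2. Growth inhibition read as loss of luminescence after adding luciferase detection reagent.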
# Pf growth 48h: inhibits P. falciparum growth in the first generation, 48 h | Potency, µM (doses to about 28.7 µM), inactives show top-dose activity change, negative = inhibition, actives largely listed as inhibitors | AID 504832 | P. falciparum luciferase growth in erythrocytes, 48 h | actives 5.9% (n = 310,000)
#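 Compounds are pin-transferred into medium, infected erythrocytes (2% hematocrit, 0.1% parasitemia final) are added, and plates sit one parasite generation at 37 C in 5% CO2. Detection reagent is then added and luminescence measured.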
# AMA1 RON2 block: disrupts binding of P. falciparum AMA1 to RON2. Potency, µM (series often up to 58.2 µM), for inactives: at the highest dose activity change, negative = inhibition, usual class: inhibitors. actives 0.2% (n = 360,000). AlphaScreen AMA1-biotinylated RON2 peptide binding;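 also: 0% = vehicle wells and -100% = peptide control; nearly all actives have a fitted effect of over 45% in size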
#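 AMA1 (3D7) with his tag at 25 nM final met compounds first, then biotinylated RON2 peptide at 25 nM; detection used donor plus acceptor beads, 10 µg/mL apiece, read by AlphaScreen after 30 min at room temperature.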
# AmpC inh detg: blocks E. coli AmpC beta-lactamase in detergent assay. AmpC hydrolysis of nitrocefin, absorbance 480 nm, 0.01% Triton. Potency, µM (series often up to 114 µM), inactives show top-dose activity change, negative = inhibition, actives largely listed as inhibitors. actives 0.041% (n = 370,000). AID 485294;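 also: 0% = no-compound wells and -100% = no-enzyme wells; nearly all actives have a fitted effect of over 25% in size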
#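 AmpC (5.3 nM in the dispensed reagent) in 20 mM phosphate pH 7.0 with 0.01% (detergent screen) or 0.0001% Triton X-100 was preincubated with compounds for 15 min at room temperature. Nitrocefin was then added from an 800 uM solution, and hydrolysis was followed at 480 nm.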
# Numbers without * were called inactive; ? = inconclusive; · = no result given; [ ] = remark or other dose. Calls follow the shape of the dose curve; as a rule, active = well fitted curve in the direction sought with a large enough effect; inconclusive = small, poorly fitted or top-dose-only effect, or another doubt; inactive = no such curve, though single readings can be large; an effect the other way counts as inactive or inconclusive. Unless noted, % is scaled to controls: 0 for no effect and ±100 for the full control effect; potency is read from the fitted curve at half-maximal effect.
SMILES,HCV inh,AmpC no deterg,Pf growth 96h,Pf growth 48h,AMA1 RON2 block,AmpC inh detg
O=C(CCc1nc2ccccc2[nH]1)Nc1ccc2c(c1)OCCO2,1.5%[8.37 µM],-20.9%,1.04µM*,30.8%,-3.3%,?
CCC(=O)Nc1cc(C(=O)OC(C(=O)c2ccc(C)c(C)c2)c2ccccc2)ccc1C (stereo not drawn),-20.0%,50.4%,1.65µM*,11.7µM*,26.0%,1.2%
O=S(=O)(c1ccc(N2CCCC2)nc1)N1CCOCC1,6.1%,-6.0%,·,11.3%,0.9%,-13.6%
CCS(=O)(=O)N1CCC(NC(C)=O)(c2ccccc2)CC1,-10.2%,-8.4%,-19.3%,-0.4%,-13.9%,-12.7%
CCN1CCN(Cc2ccc(NC(=O)c3ccc(C)c(NC(=O)c4ccno4)c3)cc2C(F)(F)F)CC1,-19.0%,6.0%,?,?,3.8%,-2.8%
Cc1ccc2c(c1)C(c1ccc([N+](=O)[O-])cc1)=NNC(c1ccc(Br)cc1)=N2,-13.5%,-21.4%,?,-10.3%,-11.6%,-1.4%
Cc1ccc([N+](=O)[O-])cc1-c1ccc(/C=N/NC(=O)c2cc3c(ccc4ccccc43)o2)o1,?,-28.2%,41.1%,·,2.9%,-12.8%
CCOc1ccc(C2C=C(c3ccccc3)Nc3nnnn32)cc1 (stereo not drawn),-16.2%,-30.1%,-68.0%,43.5%,10.6%,?
O=C1CC(N2CCN(c3nc4ccccc4s3)CC2)C(=O)N1Cc1cccs1 (stereo not drawn),14.1µM*,144.4%,·,-8.9%,-5.4%,?
Cn1c(CCNC(=O)c2ccco2)nc2cc(NS(=O)(=O)c3ccc(Cl)cc3)ccc21,-21.1%,-31.8%,9.28µM*,?,6.3%,-11.2%
Nc1nc(N2C(=O)C3CC=CCC3C2=O)nn1-c1ccccc1 (stereo not drawn),2.5%,-6.9%,2.94µM*,?,12.9%,?
O=C(Nc1ccccc1O)c1ccc(C(=O)c2ccccc2)o1,?,-31.8%,?,8.28µM*,2.6%,?
Cc1ccc(OCCCCN2CCCCC2)cc1,-2.5%,-9.0%,-21.2%,50.4%,6.4%,2.2%
CCOC(=O)C1CCN(C(=O)c2ccc3c(c2)NC(=O)/C(=C/c2ccccc2)S3)CC1,11.2µM*,19.7%,?,?,1.0%,3.2%
Cc1cccc(N2CCN(CCCNc3ncnc4onc(-c5ccc(Cl)cc5)c34)CC2C)c1 (stereo not drawn),·,·,·,·,·,0.5%
Cc1ccc(-n2nc3c(c2NC(=O)c2cccs2)CS(=O)(=O)C3)c(C)c1,-8.8%,-25.6%,0.586µM*,21.9%,-13.6%,-7.0%
Cn1ncc2c(N3CCN(c4ccc(F)cc4)CC3)ncnc21,·,·,·,·,·,-0.8%
Cc1cc(C)c2oc(-c3cccc(NC(=O)COc4ccccc4Cl)c3C)nc2c1,·,·,·,·,·,-3.1%
Cc1cc(C)c2ccc3c(C)c(C)nc3c2[nH]1,?,-7.7%,-53.9%,3.7µM*,-26.1%,4.8%
O=C(N/N=C/c1ccc(O)cc1O)c1ccncc1,?,-0.5%,11.7µM*,?,-11.3%,3.1%
COc1ccc(CCNC(=O)Cn2nc(C(=O)O)c3ccccc3c2=O)cc1OC,6.6%,-10.4%,23.6%,27.8%,6.6%,-7.3%
Cc1ccc2oc(C(=O)N3CCC(O)(c4ccccc4)CC3)c(C)c2c1,-3.8%,68.2%,10.4µM*,?,-8.5%,3.7%
Cc1ccc(-c2csc3nc(SCC(=O)N(C)C)n(Cc4ccccc4)c(=O)c23)cc1,31.6µM*,106.7%,?,13.1µM*,-1.2%[11.6 µM],-2.6%
O=C(Cn1nc2ccccc2n1)N/N=C/c1cc([N+](=O)[O-])ccc1O,?,-30.5%,?,4.65µM*,11.9%,-6.3%
CC1CCc2c(sc3nnn(Cc4ccc(F)cc4)c(=O)c23)C1 (stereo not drawn),·,·,·,·,·,23.8%
SMILES,HCV inh,AmpC no deterg,Pf growth 96h,Pf growth 48h,AMA1 RON2 block,AmpC inh detg
COC(=O)C/C=C/[C@@H](C)[C@@H](/C=N/OC[C@H]1O[C@H](c2ccccc2)C=C[C@@H]1Oc1ccc(OC)cc1)OC,6.8%[8.37 µM],57.9%,?,-67.3%,·,?
O=C(Nc1nc(-c2ccccc2Cl)cs1)c1cccnc1,31.6µM*,-29.7%,·,?,-4.6%,-11.2%
O=C(CCS(=O)(=O)c1ccccc1)N(Cc1cccnc1)c1nc2c(Cl)cccc2s1,·,·,·,·,·,0.1%
O=C(NCc1cccs1)c1ccc(Cl)c(S(=O)(=O)N2CCOCC2)c1,·,·,·,·,-12.4%,·
CC(Oc1ccc(F)cc1)C(=O)Nc1nc(-c2ccccn2)cs1 (stereo not drawn),8.91µM*,-29.9%,2.33µM*,2.62µM*,65.0%,-1.4%
CC(C)NC(=O)Cn1ncn2c(cc3cc(F)ccc32)c1=O,·,·,·,·,·,17.2%
COc1ccc(/C=C2/SC(=S)N(Cc3ccccc3)C2=O)cc1O,?,-30.6%,?,8.28µM*,-12.8%,0.2%
CCN1CCCC1CNC(=O)c1cc(N)ccc1OC (stereo not drawn),14.9%,·,·,·,-12.1%,·
Cc1[nH]ccc(=O)c1OCc1ccccc1,-14.0%,?,0.0%,-5.3%,5.4%,-0.9%
Cc1cc2oc(=O)c(CC(=O)O)c(C)c2c2occ(-c3ccc(F)cc3)c12,·,·,·,·,·,14.4%
Cc1cc(F)ccc1NC(=O)C1CCN(C(=O)c2cnn(-c3ccccc3)c2-n2cccc2)CC1,·,·,·,·,·,15.2%
Cc1sc2nc(CN3CCCC3)nc(N3CCN(S(=O)(=O)c4ccccc4)CC3)c2c1C,-3.5%,172.9%,4.65µM*,10.4µM*,-12.5%,6.2%
Nc1cccc(C#Cc2ccc3c(c2)C(=O)/C(=C/c2ccsc2)O3)c1,2.51µM*,-42.2%,·,·,-24.8%,·
Cc1ccccc1-n1nc(C)c2cc(C(=O)N3CCN(S(=O)(=O)c4ccc(Cl)cc4)CC3)sc21,?,30.1%,1.85µM*,5.22µM*,-5.3%,-6.4%
CCn1c(=O)cc(SCC(=O)N2CCN(C)CC2)c2ccccc21,?,-14.4%,0.0657µM*,·,-12.8%,-0.7%
COc1ccc2c(c1)c1nnc(SCC(=O)N3C(C)CCCC3C)nc1n2C (stereo not drawn),8.91µM*,67.0%,?,?,4.5%,-1.4%
Cc1cc(=O)[nH]c2c(C)c(N)ccc12,10.1%,-1.8%,?,2.1%,-2.1%,-10.6%
O=C(Nc1ccc(Br)cc1Br)c1cccc2c1C(=O)N(C1CCCCC1)C2,?,-21.1%,?,?,-2.4%,-2.8%
